# IMPase inh: qHTS Assay for Identifying the Cell-Membrane Permeable IMPase Inhibitors. Inositol monophosphatase 1 (Rattus norvegicus), P97697. 120,000 tested, under 10 active. CHO-M1 cells, IP1 accumulation, HTRF TR-FRET ratio. inhibition (IP1 accumulation), % at 46.1 µM. AID 901, 2007; active = well fitted curve in the direction sought with a large enough effect in the signal ratio, not every such curve was filed as active; inconclusive = small, poorly fitted or top-dose-only effect, or a change in a side signal; inactive = no such curve, though single readings can be large or run the other way; the % refers to the signal ratio;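 note: cells stimulated with carbachol in lithium chloride buffer; plate controls were DMSO basal wells for no effect and reference inhibitor wells for full effect; higher means more IMPase inhibition seen as more IP1 and lower FRET ratio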
#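 Carbachol-driven Gq signalling in CHO-M1 cells (2000/well) generates IP1. Compounds that block IMPase raise IP1 and so reduce the FRET signal from Eu-anti-IP1 and d2-IP1 after a 10 min room-temperature lysis.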
# ALDH1A1 inh: qHTS Assay for Inhibitors of Aldehyde Dehydrogenase 1 (ALDH1A1); Purified ALDH1A1, NADH fluorescence, propionaldehyde substrate; Potency, µM (highest dose often 75.3 µM), inactives show at the highest dose activity, negative = inhibition, actives largely listed as inhibitors; hit rate 7.3% among 220,000;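 note: potency is the fitted concentration of half-maximal effect; plate controls were no enzyme wells and a reference inhibitor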
# HPGD block: qHTS Assay for Inhibitors of HPGD (15-Hydroxyprostaglandin Dehydrogenase). purified HPGD, NADH fluorescence kinetic, PGE2 substrate. Potency, µM, without a hit: top-dose activity change, negative = inhibition, actives largely listed as inhibitors. hit rate 4.3% among 150,000; note: potency is the fitted concentration of half-maximal effect
# Target sequence (P15428 whole entry, looked up): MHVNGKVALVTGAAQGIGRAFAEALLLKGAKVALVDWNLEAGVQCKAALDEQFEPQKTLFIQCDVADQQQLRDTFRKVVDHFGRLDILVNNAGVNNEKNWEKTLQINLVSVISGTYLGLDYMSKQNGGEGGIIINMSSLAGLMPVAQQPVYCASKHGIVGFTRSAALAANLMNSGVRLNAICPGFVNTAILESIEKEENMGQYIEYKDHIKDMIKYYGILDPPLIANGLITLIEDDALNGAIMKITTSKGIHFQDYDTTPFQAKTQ
#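 20 nM HPGD preincubated 15 min at room temperature with compound in 50 mM Tris-HCl pH 8, 0.01% Tween 20. Started with 1 mM NAD+ and 30 uM prostaglandin E2; NADH fluorescence (360/450 nm) read 5 times over 30-s intervals, last minus first.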
# PNC assembly inh: High Content Assay for Compounds that inhibit the Assembly of the Perinucleolar Compartment. activity change (PNC), negative = inhibition, % at 10 µM. hit rate 3.1% among 140,000. AID 2417, 2010. PC3M PTB-GFP, PNC prevalence imaging, 16 h; stronger effect = lower value;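 active = readout at or below -70, meaning at least 70% loss of cells showing the perinucleolar compartment, a nuclear body marking cancer cells; inconclusive = readout between -30 and a set limit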;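 note: plate controls were DMSO wells for no effect and camptothecin positive control wells for full effect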
#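 PC3M cells stably expressing PTB-GFP, 750–1000 cells/well, treated 16 h at 37 °C with compound (23 nl of library stock), in duplicate. After paraformaldehyde fixation and Hoechst stain, imaged at 20x; PNC prevalence scored by image analysis.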
# NPSR antagonist: qHTS Assay for Antagonists of the Neuropeptide S Receptor: cAMP Signal Transduction; CHO-NPSR cells, cAMP TR-FRET, antagonist mode; Potency, µM (series often up to 38.3 µM), for the others: at the top dose activity change, negative = inhibition, usual class: inhibitors; hit rate 1% among 220,000; AID 1461, 2008; active = well fitted curve in the direction sought with a large enough effect; inconclusive = small, poorly fitted or top-dose-only effect, or another doubt; inactive = no such curve, though single readings can be large; an effect the other way counts as inactive or inconclusive; note: potency is the fitted concentration of half-maximal effect; nearly all actives have a fitted effect of over 50% in size
# Target sequence (Q6W5P4 whole entry, looked up): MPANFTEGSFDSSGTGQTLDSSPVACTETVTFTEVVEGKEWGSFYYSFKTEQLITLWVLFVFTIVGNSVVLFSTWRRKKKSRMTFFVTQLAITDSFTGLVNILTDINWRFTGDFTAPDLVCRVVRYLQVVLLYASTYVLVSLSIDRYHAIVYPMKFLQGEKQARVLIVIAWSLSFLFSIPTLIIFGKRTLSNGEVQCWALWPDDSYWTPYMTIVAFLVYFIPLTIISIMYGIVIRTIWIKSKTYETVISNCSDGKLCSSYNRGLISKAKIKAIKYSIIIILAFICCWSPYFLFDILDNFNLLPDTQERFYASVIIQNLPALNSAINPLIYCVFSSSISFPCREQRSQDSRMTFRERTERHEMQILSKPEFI
# IMPase Li cell: qHTS Assay for Identifying the Cell-Membrane Permeable IMPase Inhibitors: Potentiation with Lithium; CHO-M1 cells, IP1 TR-FRET (IP-One), carbachol + lithium; hit rate 0.35% among 210,000; Potency, µM (top dose mostly 59.4 µM), for inactives: at the highest dose activity, negative = IMPase inhibition, actives largely listed as inhibitors; AID 1457, 2008; active = well fitted curve in the direction sought with a large enough effect; inconclusive = small, poorly fitted or top-dose-only effect, or another doubt; inactive = no such curve, though single readings can be large; an effect the other way counts as inactive or inconclusive;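 note: IP1 builds up when IMPase is blocked and the TR-FRET signal falls; potency is the fitted concentration of half-maximal effect; plate controls were basal vehicle for no effect and high inhibitor control for full effect; nearly all actives have a fitted effect of over 50% in size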
#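 Readout is a homogeneous TR-FRET IP1 immunoassay (Ex 320, Em 665 and 620), where raised cytosolic IP1 lowers signal. Cells were CHO-M1 treated 30 min at 37C with test compounds plus a little lithium; AC50 values came from Hill-equation fitting.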
# An asterisk follows results filed as active; ? = inconclusive; . = not tested or not shown; [ ] = dose if it differs, or a comment. Rows were chosen to be rich in hits. Some 11% of all compounds tested hit in one or more screens of this group. Unless noted, calls come from the whole dose curve; as a rule, active = well fitted inhibition curve with a large enough effect (not every such curve was filed as active); inconclusive = small, poorly fitted or top-dose-only effect, or another doubt; inactive = no such curve, though single readings can be large or run the other way. Unless noted, % is set by controls: 0 for no effect and ±100 for the full control effect.
SMILES,IMPase inh,ALDH1A1 inh,HPGD block,PNC assembly inh,NPSR antagonist,IMPase Li cell
CC(NCc1ccc2c(c1)OCO2)C(=O)NC1CCCCC1 (centres undefined),.,35µM*,.,.,-11%,2%
COc1cccc(CC(NC(C)=O)C(=O)NC2CCN(c3ncccc3[N+](=O)[O-])CC2)c1 (centres undefined),.,4%,.,.,2%,5%
COc1ccc(CNc2ccc(C)c(C)c2)c(OC)c1OC,.,13µM*,.,.,-22%,31%
NC(=O)c1ccc(N2CCCCCC2)c([N+](=O)[O-])c1,.,?,.,.,16%,4%
O=c1c2c3c(sc2nc(NCCO)n1CCc1ccccc1)CCCCC3,-7,?,-16%,-28,-50%,-3%
CCOC(=O)/C=C/C(=O)OCC(=O)Nc1ccc(Cl)cc1Cl,.,25µM*,.,.,19%,1%
COc1ccc(C(=O)NCCn2ccc3ccccc32)cc1OC,13,2%,-6%,-25,-3%[46.1 µM],23%[38.3 µM]
O=C(Cn1nc(C(F)(F)F)c2c1CCC2)Nc1ccccc1C(F)(F)F,1,8%,-10%,-100*,-5%[46.1 µM],8%
COc1cc(/C=N/NC(=O)c2cccnc2)ccc1OCC(=O)Nc1c(C)cc(C)cc1C,.,-2%,-15%,8,1%,-4%
O=C(O)CCCC(=O)N1CCN(c2cccc(Cl)c2)CC1,-5,?,-25%,-99*,-3%[46.1 µM],-12%[38.3 µM]
Cc1ccc(-n2[nH]c(C)c(C=Nc3ccc(S(=O)(=O)Nc4nccs4)cc3)c2=O)cc1C,.,4%,?,5,-26%,18%
CCCCSc1nnc2c(n1)OC(C)N(C(C)=O)c1ccccc1-2 (centres undefined),1,.,.,.,.,.
CC1(C)CC(=O)C2=C(C1)NC(=O)NC2c1ccccc1 (centres undefined),.,11%,.,.,6%,12%
COc1cccc(C(=O)Nc2c3c(nn2-c2ccccc2C)CS(=O)C3)c1OC (centres undefined),3,-3%,-4%,26,-6%[46.1 µM],8%[38.3 µM]
O=[N+]([O-])c1cc(Cl)ccc1-c1nc(-c2ccccc2)no1,.,-5%,14µM*,?,-10%,9%
O=C1CCC(C(=O)NCc2cccnc2)N1 (centres undefined),-4,8%,-9%,-100*,12%[46.1 µM],-3%
Cc1ccc(S(=O)(=O)NNC(=O)c2cnn(-c3ccc(Cl)cc3)c2C(F)(F)F)cc1,.,.,.,.,13%,.
O=C(CN1CCCCCC1)Nc1ccccc1F,-11,?,-21%,-85*,6%[46.1 µM],2%
CCS(=O)(=O)NCCc1cc2c(OC)ccc(OC)c2[nH]c1=O,2,?,-22%,-100*,-2%[46.1 µM],4%
FC(F)Sc1ccc(N=C2NN=C(c3ccc4c(c3)OCCO4)CS2)cc1,-2,?,-8%,21,-8%[46.1 µM],-8%[38.3 µM]
CC(=O)N(c1ccc2oc(=O)sc2c1)S(=O)(=O)c1ccccc1,6,-4%,-28%,20,?,-15%[38.3 µM]
S=c1[nH]nc(Cn2nnc3ccccc32)n1-c1ccc(Cl)cc1,.,10%,.,.,-13%,8%
CCOc1cc(/C=C(\C#N)C(N)=O)ccc1OS(=O)(=O)c1ccccc1,.,13µM*,-24%,-12,0%,-6%
CSCCC(NS(=O)(=O)c1ccc2c(c1)OCCO2)C(=O)NCCc1ccccn1 (centres undefined),-2,-5%,-2%,77,-13%[46.1 µM],-10%[38.3 µM]
COc1cc2c(cc1OC)CN(C(=O)c1ccco1)CC2,.,14µM*,.,.,7%,8%
SMILES,IMPase inh,ALDH1A1 inh,HPGD block,PNC assembly inh,NPSR antagonist,IMPase Li cell
CC1NC(C(=O)O)Cc2c1[nH]c1ccccc21 (centres undefined),.,2%,.,.,.,1%
O=C1c2ccccc2C(=O)c2c1ccc1c(=O)n(C3CCCCC3)[nH]c21,-9,-11%,14µM*,7,-23%[46.1 µM],39%
Cc1[nH]nc(N=CC2=C(O)CC(c3ccco3)CC2=O)c1-c1ccccc1 (centres undefined),12,?,.,12,?,.
Cc1ccc(C)c(NC(=S)c2ccccn2)c1,3,?,28µM*,21,?,8%[38.3 µM]
O=C(C1CC(c2ccccc2O)=NO1)N1CCc2ccccc2C1 (centres undefined),5,-3%,16µM*,21,-18%[46.1 µM],-12%[38.3 µM]
CCCOc1ccccc1C(=O)NC(CO)C(=O)O (centres undefined),0,3%,-7%,-2,-10%[46.1 µM],11%[38.3 µM]
COCC(=O)Nc1ccc([N+](=O)[O-])cc1C,.,11%,-10%,40,12%,-2%
O=[N+]([O-])c1ccc(/C=N/Nc2nc(N3CCCCCC3)nc(N3CCCCCC3)n2)o1,-3,3%,-20%,-11,6.3µM*,13%
Cn1c(Cn2nnc3ccccc32)nnc1SCC(=O)N1CCc2ccccc21,8,28µM*,-9%,?,-10%[46.1 µM],-3%[38.3 µM]
C=C(C(C)=O)C(O)c1ccc(Cl)cc1 (centres undefined),.,7%,-9%,.,.,-4%
COCCn1c(=O)c(-c2cn(C)c3ccccc23)nc2cnc(Oc3ccccc3)nc21,.,?,-3%,.,.,5%
COc1ccccc1NC(=O)CN1CCN(CC(=O)Nc2ccc3c(c2)OCO3)CC1,9,11µM*,-13%,17,-9%[46.1 µM],25%[38.3 µM]
COC(=O)N/N=C/c1c(C)nn(-c2cccc(Cl)c2)c1Cl,-7,-1%,-23%,-94*,1%,9%
CSC1=NC(C)(C)C=C(/C=C/c2ccc(Cl)cc2)N1,.,20µM*,.,.,4%,18%
CCOC(=O)c1c(C(C)(C)C)oc2ccc(O)cc12,6,?,?,-3,-13%[46.1 µM],3%[38.3 µM]
CCCCn1c(SCC(=O)N2c3ccccc3CCc3ccccc32)nc2c1c(=O)n(C)c(=O)n2C,-10,-14%,-8%,41,-25%,15%
